Compound activity deposited in PubChem BioAssay by National Center for Advancing Translational Sciences (NCATS).
This is a sample that favours compounds with a hit; in the whole collection about 1.2% have one here.
Luc counter – blocks Kinase-Glo luciferase, a counter-screen artifact | Q27757 | Kinase-Glo luciferase, ATP luminescence, 8 min | Potency, µM (doses to about 38.3 µM), actives largely listed as inhibitors | 200,000 compounds, 0.28% hits | AID 1379; active = well fitted inhibition curve with a large enough effect; note: nearly all actives have a fitted effect of over 60% in size
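Compound is pinned into ATP-containing buffer (10 uM ATP, imidazole pH 7.2, 7 mM MgCl2). Kinase-Glo luciferase reagent is then added. Light output is recorded following an 8-min room-temperature incubation.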
KCNH2 3.1 block – blocks the human KCNH2 3.1 channel isoform. U2OS KCNH2 3.1, thallium flux FluxOr; hits give low values. 340,000 compounds, 0.95% hits. activity change, % (tested at about 1.8 µM);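 active = maximum activity change below -70%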;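 note: thallium influx rate constant from kinetic fluorescence after stimulation buffer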
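Channel expression came from 3.1 mutant virus (1.77 x 10^8 /mL) applied to suspended U2OS cells for 4 h. Flux was tracked with FluxOr dye plus Red40 quencher, and kinetic rate constants normalized to controls.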
hERG WT inh – blocks the wildtype human KCNH2 potassium channel; AID 720551; Q12809; U2OS, BacMam KCNH2, thallium flux FluxOr; hits give low values; 340,000 compounds, 0.37% hits; activity change, % at 1.84 µM;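 active = maximum activity change below -70%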
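U2OS cells transduced with wild-type KCNH2 virus are loaded with FluxOr dye for 45 min, and thallium flux is measured in kinetic reads before and after stimulation buffer. Rate constants are normalized to DMSO controls.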
Hits are given with their value; . = inactive; ? = inconclusive; / = not tested or not shown; [ ] = remark or other dose.

SMILES	Luc counter	KCNH2 3.1 block	hERG WT inh
COc1ccccc1/C=C(/CC(=O)NCc1ccc2c(c1)OCO2)c1nc2ccccc2s1	.	.	.
CCCCNc1c(-c2cccc(-c3cc(C(C)=O)cs3)c2)nc2cc(C)ccn12	/	-70.6	.
COc1ccc2c(c1)O[C@@H](c1cccc(C(F)(F)F)c1)[C@H](OC(=O)NCCOc1ccccc1)C2=O	.	/	/
Cc1ccc2c(c1)N(C(=O)CCC(=O)NCc1cccc(Cl)c1)CC(C)O2 (configuration not stated)	/	.	.
CC(OC(=O)c1nc(Cl)ccc1Cl)C(=O)NCc1ccccc1 (configuration not stated)	/	.	.
CCOC(=O)c1c(C)oc(NC(=O)COc2ccc(Cl)cc2C)c1C#N	.	-75.0	.
Cc1cc(C)nc(NC(=NCCc2c[nH]c3ccccc23)NC(=O)C(C)(C)C)n1	/	-88	.
COc1ccc(CN2CCC(C(=O)c3cccc(Cl)c3)CC2)cc1	/	-108	?
CC(C)N(CCNCC(O)COc1ccc(C(C)(C)c2ccccc2)cc1)C(C)C (configuration not stated)	.	?	-96
Cn1c(=O)c(NCCc2ccccc2)c2c3c(cccc31)C(=O)c1ccccc1-2	.	-83	-70
COc1ccc(NC(C)=O)cc1S(=O)(=O)N1CCN(C/C=C/c2ccccc2)CC1	.	-73	.
C[C@H]1CN(c2ccccc2)C(=O)[C@@H]1CC(=O)Nc1ccccc1	/	.	.
CC12CCC(=O)N1C(C(=O)N1CCN(S(=O)(=O)c3cccc(Cl)c3)CC1)CS2 (configuration not stated)	/	.	.
CNc1ccc(S(=O)(=O)NCC(=O)NCCCc2ccccc2)cc1[N+](=O)[O-]	/	.	.
Cc1ccc(S(=O)(=O)Nc2ccccc2F)cc1C(=O)N1CCN(c2ccccc2O)CC1	/	.	.
CCC(Cc1ccccc1)NC(=O)Cn1cccc1C(=O)c1ccccc1 (configuration not stated)	/	.	.
COc1ccc(NC(=O)C2CCCN(S(=O)(=O)c3ccccc3)C2)c(OC)c1 (configuration not stated)	/	.	.
O=C(CN1CCN(Cc2ccc3c(c2)OCO3)CC1)Nc1ccc2c(c1)OCO2	.	?	.
COc1ccc(Cl)cc1NC(=S)NNC(=O)C1(C)CC1(Cl)Cl (configuration not stated)	.	.	.
N#Cc1ccc(C(=O)OCCCc2cc3ccccc3c(=O)o2)cc1	/	.	.
CCCCNC(=O)Nc1cc(C)on1	.	.	.
CCOC(=O)C(CC)/C(C)=N/NC(=O)c1ccccc1[N+](=O)[O-] (configuration not stated)	.	.	.
Cc1nc(N2CCN(c3ccccc3)CC2)[nH]c(=O)c1C	/	.	.
CC1(C)CC(=O)C2=C(C1)N=C1SCCC(=O)N1C2c1ccccc1 (configuration not stated)	.	-70.9	.
CCOC(=O)c1c(NC(=O)CNC2CCCCC2)sc(C)c1C	.	-83	.
SMILES	Luc counter	KCNH2 3.1 block	hERG WT inh
Cc1ccc(C(=O)N/C(=C\c2ccccc2)C(=O)NCCN2CCOCC2)cc1	/	.	.
O=C(CN1CCN(C(=O)N2CCOCC2)CC1)Nc1ccc(Br)cc1	.	-70	-118
C(=C/c1ccccc1)/CN1CCN(C(c2ccccc2)c2ccccc2)CC1	.	/	/
C[C@@H]1CN([C@@H](C)CO)C(=O)CCCn2cc(nn2)CO[C@H]1CN(C)S(=O)(=O)c1ccccc1C#N	/	.	.
CSc1ccc(CN2CCCC(CNC(=O)c3ccc(F)cc3)C2)cc1 (configuration not stated)	/	-78.2	.
O=C(O)c1ccc(/C=N/NC(=O)c2ccc(CN3c4cccc5cccc(c45)S3(=O)=O)cc2)cc1	/	.	.
CC1Cc2ccccc2N1C(=O)COC(=O)c1ccc([N+](=O)[O-])o1 (configuration not stated)	/	.	.
N#C/C(=C\c1ccc(Cl)cc1)C(=O)NC1CC1	/	.	.
O=c1cc2c(nn1Cc1cccc(Cl)c1)-c1ccccc1CC2	.	.	.
Cc1cc(OCC(=O)N2CCc3ccccc3C2)c2c(-c3ccccc3)cc(=O)oc2c1	.	.	-203.1
CC(Oc1ccccc1)c1ccnc2nc(N3CCOCC3)nn12 (configuration not stated)	.	.	.
Cc1ccc2nc(N(CCCN(C)C)C(=O)CN3C(=O)c4ccccc4C3=O)sc2c1	.	-87	.
CCOC(=O)N1CCN(C(=O)c2cnc(Nc3ccccc3OC)c3ccccc23)CC1	.	-193.2	.
COc1ccc(CCNC(=O)CSc2nnc(C(C)N(C)C)n2Cc2ccccc2)cc1OC (configuration not stated)	.	-71.2	.
Cc1noc(C)c1NC(=O)N(C)C[C@H]1Oc2ccc(NC(=O)C3CC3)cc2C(=O)N([C@H](C)CO)C[C@@H]1C	/	.	.
NS(=O)(=O)c1ccc(N2CCN(S(=O)(=O)Cc3ccccc3)CC2)nc1	/	.	.
O=C(CN1CCN(Cc2ccccc2)CC1)N1CCCCCC1	.	-83	.
CCCC(=O)N(Cc1cccnc1)c1nc2c(OC)ccc(Cl)c2s1	/	.	.
C=CCC[C@H](Cc1ccc(F)cc1)C(=O)OC[C@@H](NC(=O)[C@@H](CC=C)CC(=O)N[C@@H](CO)Cc1ccccc1)C(C)(C)C	/	.	-100
COCCn1c(=O)[nH]c2cc(C(=O)N3CCN(c4cc(C)ccc4C)CC3)ccc2c1=O	/	-80.4	.
CCN1C(=O)[C@H]2[C@@H](c3ccc(-c4cccc(Cl)c4)c(OC)c3)N[C@@](C)(C(=O)OC)[C@H]2C1=O	/	.	.
O=[N+]([O-])c1ccc(/C=N/Nc2ccc3ccccc3c2)o1	.	.	.
COc1ccc(CNCc2ccc(OC)c3ccccc23)cc1	/	.	.
O=C(c1[nH]nc2c1CCc1ccccc1-2)N1CCN(Cc2ccc3c(c2)OCO3)CC1	/	.	.
O=C(O)c1cccc(COc2ccc3c(c2)CCC3)c1	/	-112.0	.
SMILES	Luc counter	KCNH2 3.1 block	hERG WT inh
O=C(c1ccccc1)N1CCCCC(Cl)C1=O (configuration not stated)	.	.	/
Cc1nc(NC(=O)CSc2nccn2C)sc1C(=O)N(C)C	/	.	.
O=C(CN1CCCC1)Nc1ccc(S(=O)(=O)N2CCCCC2)cc1	/	.	.
CC(=O)Nc1ccc(S(=O)(=O)NCCC(=O)OCc2nnc(-c3ccccc3)o2)cc1	/	.	.
CCOc1ccc(C2C(C(=O)OC)=CN(C(C)c3ccccc3)C=C2C(=O)OC)cc1 (configuration not stated)	/	.	.
COc1cccc(CN2CCCC(C(=O)c3ccc4c(c3)OCO4)C2)c1O (configuration not stated)	.	.	.
Cc1ccc(S(=O)(=O)N2C[C@H]3N(C(=O)OC(C)C)N(C(=O)OC(C)C)C[C@H](OC(=O)NCc4ccco4)[C@@]3(O)C2)cc1	/	.	.
O=[N+]([O-])c1ccc(N2CCN(Cc3ccccc3)CC2)nc1	.	.	.
COC(=O)[C@@H](NS(=O)(=O)c1ccc(F)cc1Br)C(C)C	/	.	.
Cc1cc(C(=O)CSc2nnc(C3CC3)n2C2CC2)c(C)n1C(C)C	/	.	.
CC(=O)Oc1ccccc1C1C[C@]2(C)CC(=O)NC2N1C(C)=O (some centres not stated)	/	-107	.
COc1ccccc1CN1CCC(n2nccc2NC(=O)c2ccccc2Cl)CC1	/	.	.
CN(C)Cc1cc(O)c(O)c(CN(C)C)c1	.[7.66 µM]	/	/
N#CC1(NC(=O)COC(=O)c2ncc(Cl)c(Cl)c2Cl)CCCCC1	/	-73	.
CCCNC(=O)C1CN(S(=O)(=O)c2ccc(Cl)s2)c2ccccc2O1 (configuration not stated)	/	.	.
Cc1ccccc1NC(=O)c1cc([N+](=O)[O-])ccc1NCCN1C(=O)CCC1=O	.	-159	.
COc1ccc(C(=S)N2CCOCC2)cc1OC(=O)c1cc(OC)c(OC)c(OC)c1	/	-79	.
